Here are results for 40 compounds from PubChem BioAssay (NCATS).

Values without a mark were called inactive. Records with an inconclusive call do not appear. Entries that show only a call come without a potency. Active and inactive are the calls of the source. Unless noted, the call rests on the fitted dose curve; in most records, active means well fitted curve in the direction sought with a large enough effect; inconclusive means small, poorly fitted or top-dose-only effect, or another doubt; inactive means no such curve, though single readings can be large; an effect the other way counts as inactive or inconclusive.

Test [1] can be described thus: qHTS for Activators of Parkin Expression: LOPAC Validation Assay (FLuc Reporter) (AID 720573). In short, it runs like this:
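A neuronal cell line harbouring FLuc and NLuc reporters behind the Parkin promoter was exposed to compounds for 24 h. Firefly luciferase signal, measured after 10 min with detection reagent, was scaled to DMSO and positive-control wells.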

The target of test [2] is T1, Hexokinase-4 (Homo sapiens) + Glucokinase regulatory protein (Homo sapiens) (UniProt P35557+Q14397). In words: qHTS assay for inhibitors of recombinant human GCK-GKRP interaction: Diaphorase-coupled assay (AID 743205). Further: potency means the concentration at half of the fitted maximal effect. Summed up: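 Inhibitors of the GCK–GKRP complex relieve GKRP suppression of GCK, detected through a G6PDH–diaphorase cascade reducing resazurin. Human GST-GCK and FLAG-GKRP are used at 10 nM with 5 mM glucose and 0.4 mM ATP.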

Test [3] concerns the target T1, Hexokinase-4 (Homo sapiens) + Glucokinase regulatory protein (Homo sapiens). The test can be described thus: qHTS assay for inhibitors of recombinant human GCK-GKRP interaction: ADP-Glo assay (AID 743206). Summed up:
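Pin-transferred compounds meet a 15 nM GST-GCK/15 nM FLAG-GKRP/2 uM S6P mix (dispense concentrations). ATP is then added to 0.4 mM final with 5 mM glucose, and the reaction runs 60 min at room temperature. ADP is quantified luminescently.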

Test [4] has the same target. The test can be described thus: qHTS assay for inhibitors of recombinant human GCK-GKRP interaction: HTRF assay (AID 743207). Summed up:
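Steps: dispense GCK–GKRP complex (5 nM each, GST- and FLAG-tagged) with 2 uM S6P; pin in compounds; add XL665/Eu-cryptate-labelled antibodies; incubate 60 min at room temperature; read time-resolved FRET at 665 and 615 nm.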

A short description of test [5]: qHTS assay for small molecule agonists of the antioxidant response element (ARE) signaling pathway measured by Nrf2-dependant transcriptional activity (AID 720636; active means well fitted curve in the direction sought with a large enough effect in the repeat runs; an effect the other way counts as inactive or inconclusive;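 further: HepG2 cells with an ARE-driven luciferase reporter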). In short, it runs like this:
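Attachment 6 hr at 37 C, then compound versus DMSO vehicle for 16 hr in ARE-luc HepG2 cells (1% dialyzed FBS); luminescence recorded 30 min after ONE-Glo addition at room temperature.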

Test [6] can be described thus: qHTS assay for small molecule antagonists of the retinoid-related orphan receptor gamma (ROR-gamma) signaling pathway - cell viability counter screen (AID 720652; active means well fitted curve in the direction sought with a large enough effect in the repeat runs; an effect the other way counts as inactive or inconclusive;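 further: compound exposure lasted 16 hr before ATP read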; further: potency means the concentration at half of the fitted maximal effect). Summed up: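 ATP-based viability readout in the ROR-gamma reporter CHO cells after 16 hr compound exposure under doxycycline induction.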
Test [7] in a line: qHTS Assay for Identifying Gametocytocidal Compounds (AID 743244).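 Further: actives lower the fluorescent signal which means gametocytes are killed.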 The settings on record: P. falciparum 3D7 stage III-V gametocytes, alamarBlue, 72 h; max response: active compounds read low. In short, it runs like this:
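Late gametocytes (III–V), P. falciparum 3D7; 72 h drug, then 24 h alamarBlue; resazurin reduction read by fluorescence.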

Test [8] in a line: qHTS assay for cell viability of HEK293 cells (AID 743288). Further: nearly all actives have a fitted effect of over 50% in size. Particulars: ATP luminescence (CellTiter-Glo), 18 h; max response: active compounds read low. In short, it runs like this: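 Quantitative high-throughput screen: compounds were pinned onto parental HEK293 cells (2,000 per well) after a minimum 5 h settling at 37 C, incubated 18 h at 37 C, and intracellular ATP measured by luciferase luminescence.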

Test [9] is described as follows: qHTS assay for cell viability of the p53RE-bla HCT-116 cell line (AID 743292). Further: nearly all actives have a fitted effect of over 55% in size. Summed up:
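Compound-exposed HCT-116 (p53RE-bla) cells, 4,000 per well, were kept 16 h at 37 C following a 5 h preincubation. Cell number was estimated from total ATP by CellTiter-Glo luminescence read after 30 min at room temperature.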

T1 sequence (P35557 whole entry, looked up): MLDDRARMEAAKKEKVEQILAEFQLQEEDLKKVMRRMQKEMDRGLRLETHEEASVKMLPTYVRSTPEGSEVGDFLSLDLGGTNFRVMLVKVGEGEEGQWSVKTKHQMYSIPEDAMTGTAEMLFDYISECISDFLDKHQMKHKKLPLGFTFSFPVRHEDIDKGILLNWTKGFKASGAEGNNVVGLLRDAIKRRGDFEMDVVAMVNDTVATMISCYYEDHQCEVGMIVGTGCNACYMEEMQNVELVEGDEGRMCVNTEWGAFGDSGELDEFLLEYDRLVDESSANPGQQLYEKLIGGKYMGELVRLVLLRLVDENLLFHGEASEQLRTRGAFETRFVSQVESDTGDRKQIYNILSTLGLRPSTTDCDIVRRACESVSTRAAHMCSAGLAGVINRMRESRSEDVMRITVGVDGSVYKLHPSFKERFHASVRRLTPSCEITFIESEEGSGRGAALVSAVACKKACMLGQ
T1 sequence (Q14397 whole entry, looked up): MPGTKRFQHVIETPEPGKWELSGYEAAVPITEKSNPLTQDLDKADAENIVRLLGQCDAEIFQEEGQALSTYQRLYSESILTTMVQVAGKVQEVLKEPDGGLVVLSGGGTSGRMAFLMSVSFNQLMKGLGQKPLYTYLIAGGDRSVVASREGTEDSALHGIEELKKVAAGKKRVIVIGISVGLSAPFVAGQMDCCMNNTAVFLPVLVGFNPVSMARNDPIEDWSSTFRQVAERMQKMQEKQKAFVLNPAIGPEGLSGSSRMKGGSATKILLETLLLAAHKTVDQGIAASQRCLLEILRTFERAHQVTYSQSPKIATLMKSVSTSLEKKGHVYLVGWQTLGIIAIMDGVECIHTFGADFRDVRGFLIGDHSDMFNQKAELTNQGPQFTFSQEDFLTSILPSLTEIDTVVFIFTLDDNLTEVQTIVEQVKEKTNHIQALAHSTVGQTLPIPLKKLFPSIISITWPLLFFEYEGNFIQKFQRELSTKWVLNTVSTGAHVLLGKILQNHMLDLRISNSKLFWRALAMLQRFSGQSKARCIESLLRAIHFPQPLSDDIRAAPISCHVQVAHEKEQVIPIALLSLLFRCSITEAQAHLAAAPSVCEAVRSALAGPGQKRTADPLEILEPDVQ

Regarding `COc1ccc(CNC(=O)/C=C/c2ccc3[nH]cc(CCN(C)C)c3c2)cc1`, the compound was called inactive in test [1], in test [3] and in [4]. In test [2], the Potency entry was “inactive”.

Regarding `CCCC[N+]1(C)C2CC(OC(=O)[C@H](CO)c3ccccc3)CC1C1OC12` (stereo partly drawn), the compound was classed as inactive in test [1], in test [3] and in [4]. The Potency entry in [2] is “inactive”.

As to `NC(N)=Nc1ccc2[nH]c3c(c2c1)C[C@@]1(O)[C@H]2Cc4ccc(O)c5c4[C@@]1(CCN2CC1CC1)[C@H]3O5`, the result in test [1], in test [3] and in [4] was inactive. The Potency result in test [2] is “inactive”.

Regarding `C[N+]1(C)CCc2cc3c(cc2[C@H]1[C@@H]1OC(=O)c2c1ccc1c2OCO1)OCO3`, the compound was called inactive in [1], in test [3] and in test [4]. Moreover, the Potency result in test [2] was “inactive”.

On to `NNC(N)=O`, for which the call in test [1] and in [3] was inactive. The Potency result in test [5], in [6], in test [2] and in test [9] was “inactive” throughout. For the same compound, the max response is 14.6% in test [7] and -7.58% in test [8].

On to `CCNC(=O)[C@H]1O[C@@H](n2cnc3c(N)ncnc32)[C@H](O)[C@@H]1O`, for which the result in [1], in [3] and in test [4] was inactive. Besides, in [2], the Potency entry is “inactive”.

Turning to `CCn1cnc2c(Nc3cccc(Cl)c3)nc(N[C@@H]3CCCC[C@@H]3N)nc21`, the outcome in [1], in test [3] and in [4] was inactive. Moreover, the Potency entry in test [2] is “inactive”.

For the compound `c1ccc2c(N3CCNCC3)cccc2c1`, the compound was called inactive in [1], in [3] and in [4]. In addition, the Potency result in test [2] is “inactive”.

Consider `CC(C)(C)c1cc(C=C(C#N)C#N)cc(C(C)(C)C)c1O`, for which the call in test [1] and in test [3] was inactive. For the same compound, the Potency entry in test [2] is “inactive”.

With `O=S1(=O)N(CCN2CC=C(c3c[nH]c4cc(F)ccc34)CC2)c2cccc3c2N1CCC3`, the call in test [1], in [3] and in test [4] was inactive. The Potency result in test [2] is “inactive”.

Take `Cc1cc([C@@H]2CCCN2C)on1`: the compound was classed as inactive in [1], in test [3] and in [4]. Further, the Potency result in test [2] is “inactive”.

Turning to `CCS(=O)(=O)Nc1cccc(C(=C2CCCCC2)c2cnc[nH]2)c1`, the outcome in [1], in [3] and in test [4] was inactive. Also, the Potency entry in test [2] is “inactive”.

With `COc1ccc2c(c1)C13CCCCC1C(C2)N(C)CC3` (stereo not drawn), the compound was classed as inactive in test [1] and in test [3]. In [2], the Potency entry is “inactive”.

Take `Oc1ccc2c3c1O[C@H]1c4oc5ccccc5c4C[C@@]4(O)C(C2)N(CC2CC2)CCC314` (stereo partly drawn): the result in test [1], in test [3] and in [4] was inactive. The Potency entry in [2] was “inactive”.

For the compound `C[C@]12Cc3cn4c(nc3C=C1CCC1C2CC[C@@]2(C)[C@H]1CC[C@@]2(O)C#N)nc1ccccc14` (stereo partly drawn), the result in test [1], in test [3] and in test [4] was inactive. In [2], the Potency entry is “inactive”.

On to `CC(=O)OCC1=C(C(=O)O)N2C(=O)[C@@H](NC(=O)CCC[C@@H](N)C(=O)O)[C@H]2SC1`, for which the compound was called inactive in test [1], in test [3] and in [4]. Also, the Potency entry in test [2] is “inactive”.

Take `C[N+](C)(C)CC#CCOC(=O)Nc1cccc(Cl)c1`: the call in test [1] and in [3] was inactive. The Potency entry in test [2] was “inactive”.

Take `O=c1c2ccccc2[se]n1-c1ccccc1`: the compound was classed as inactive in [1], in [3] and in test [4]. The Potency in test [2] is 14.1 µM (active).

Turning to `Clc1ccc(N2CC3CCC(C2)N3)nn1`, the compound was classed as inactive in [1], in test [3] and in test [4]. In addition, the Potency result in test [2] is “inactive”.

For `COc1ccc2c(c1)/C(=C/c1cnc[nH]1)C(=O)N2`, the outcome in [1] and in test [3] was inactive. In addition, the Potency entry in test [2] was “inactive”.

With `CCCN(CCC)[C@@H]1CCc2cccc(O)c2C1`, the call in test [1] and in [3] was inactive. Besides, the Potency entry in test [2] is “inactive”.

Consider `O=C1C=CC(=O)C=C1`, for which the compound was called inactive in test [1] and in test [3]. Moreover, the Potency result in test [5], in [2] and in test [9] was “inactive” each time. In [6], the Potency is 26.6 µM (active). Moreover, in test [7], the max response was 4.21%.

Consider `CCCN1CCC[C@@H](c2cccc(O)c2)C1`, for which the call in test [1] and in test [3] was inactive. Further, the Potency result in [2] was “inactive”.

With `CCN1C[C@@]2(COC)C3[C@@H](OC)C4[C@@H]1C3([C@@H]1C[C@]3(O)[C@H](OC(=O)c5ccccc5)[C@@H]1[C@]4(OC(C)=O)[C@@H](O)[C@@H]3OC)[C@H](OC)C[C@H]2O`, the compound was classed as inactive in [1], in test [3] and in [4]. The Potency entry in test [2] is “inactive”.

Regarding `Cc1o[nH]c(=O)c1CC(N)C(=O)O` (stereo not drawn), the call in [1] and in [3] was inactive. The Potency entry in [2] is “inactive”.

For the compound `CC1(C(=O)O)C2CCC(O2)C1(C)C(=O)O` (stereo not drawn), the outcome in [1] and in test [3] was inactive. Besides, in test [2], the Potency result is “inactive”.

Turning to `CC(N)c1cccc(Cl)c1Cl` (stereo not drawn), the call in test [1], in test [3] and in test [4] was inactive. In addition, the Potency entry in test [2] is “inactive”.

As to `Cc1[nH]c2ccc(O)cc2c1CCN`, the compound was classed as inactive in test [1], in test [3] and in test [4]. In addition, in [2], the Potency entry is “inactive”.

With `CCCN(CCC)CCc1ccc(O)c(O)c1`, the result in test [1] and in test [3] was inactive. In addition, in [2], the Potency result is “inactive”.

In the case of `NCC(CP(=O)(O)O)c1ccc(Cl)cc1` (stereo not drawn), the compound was classed as inactive in [1], in test [3] and in [4]. Also, the Potency result in [2] was “inactive”.

Regarding `C[C@H](N)CN1CCc2ccc(Br)cc21`, the result in [1], in [3] and in test [4] was inactive. Also, the Potency result in [2] is “inactive”.

With `O=C1CC[C@@]2(O)C3Cc4ccc(O)c5c4C2(CCN3CC2CC2)[C@H]1O5` (stereo partly drawn), the compound was classed as inactive in test [1], in [3] and in test [4]. Moreover, the Potency entry in test [2] is “inactive”.

As to `CCCCCCC(C)(C)c1ccc([C@@H]2C[C@H](O)CC[C@H]2CCCO)c(O)c1`, the compound was classed as inactive in test [1], in test [3] and in test [4]. Also, in test [2], the Potency result was “inactive”.

For the compound `CCCN(CCC)[C@H]1CCc2c(F)ccc(O)c2C1`, the call in [1], in test [3] and in test [4] was inactive. For the same compound, the Potency entry in [2] is “inactive”.

In the case of `C[C@H](Cc1ccc2c(c1)OC(C(=O)O)(C(=O)O)O2)NC[C@H](O)c1cccc(Cl)c1`, the outcome in test [1], in test [3] and in test [4] was inactive. Also, the Potency entry in test [2] was “inactive”.

As to `O=[N+]([O-])c1ccc2nc(N3CCNCC3)ccc2c1`, the compound was called inactive in [1], in test [3] and in [4]. In [2], the Potency result is “inactive”.

In the case of `CN1C2CCC1CC(OC(c1ccccc1)c1ccccc1N)C2` (stereo not drawn), the result in [1], in test [3] and in test [4] was inactive. Also, the Potency result in [2] was “inactive”.

On to `COc1ccc2c(c1)[C@@]13CCCC[C@H]1[C@@H](C2)NCC3`, for which the result in [1] and in test [3] was inactive. The Potency result in test [2] is “inactive”.

`CN(N=O)c1cc(O)ccc1O`: the compound was called inactive in test [1], in test [3] and in [4]. For the same compound, the Potency entry in [2] was “inactive”.

As to `COc1ccc(OC)c(C(O)C(C)N)c1` (stereo not drawn), the result in test [1], in [3] and in [4] was inactive. Besides, the Potency entry in test [2] was “inactive”. The max response in test [7] was 11.7%.
